What was measured:
[1] = system: Falciformispora senegalensis CBS197.79; test: growth relative to untreated control; higher = less inhibition, active = 20 or less
In short: (§1)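 In 96-well plates, suspended hyphal fragments of M. mycetomatis MM55 or F. senegalensis CBS197.79 were exposed to compound at 100 or 25 µM for 7 days at 37 °C. The suspension medium was colourless RPMI 1640 with L-glutamine and MOPS, adjusted to 68–72% transmission at 660 nm. Viability was measured with MTS (2 h, 490 nm) or resazurin (600 nm). Growth means metabolic activity compared with the untreated growth control after blank correction of both with medium plus dye.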

[2] = system: Madurella mycetomatis MM55; test: as above
In short: as §1

Measured: growth

NC(=O)c1ncn([C@@H]2O[C@H](CO)[C@@H](O)[C@H]2O)n1
inactive: [1]; 25 µM 110% | [1]; 100 µM 102% | [2]; 25 µM 87.9% | [2]; 100 µM 87.6%

Cc1cc2ncc(C(=O)NCC(C)(C)NCC(=O)N3CCC[C@H]3C#N)cn2n1
inactive: [1]; 25 µM 105% | [1]; 100 µM 102% | [2]; 25 µM 82.4% | [2]; 100 µM 84.8%

FC(F)(F)CNc1ncc2nc(Nc3cc(Cl)cc(Cl)c3)n(C3CCNCC3)c2n1
active: [2]; 100 µM 4.54%
inactive: [1]; 25 µM 104% | [1]; 100 µM 107% | [2]; 25 µM 70.4%

CC(=O)N1CCN(c2ccc(OC[C@H]3CO[C@](Cn4ccnc4)(c4ccc(Cl)cc4Cl)O3)cc2)CC1
inactive: [1]; 25 µM 31.6%
active: [1]; 100 µM 12.3% | [2]; 25 µM 3.29% | [2]; 100 µM 3.16%

CNc1ccc2cc(NC(=O)c3ccc(C(F)(F)F)c(Cl)c3)ccc2n1
inactive: [1]; 25 µM 69.4% | [1]; 100 µM 104% | [2]; 100 µM 77.4%
active: [2]; 25 µM 6.89%

C[C@H](NC(=O)c1cc2ccc(Cl)cc2n1C)c1ccccc1
inactive: [1]; 25 µM 93.6% | [1]; 100 µM 81.7% | [2]; 25 µM 99.6% | [2]; 100 µM 81.1%

Cn1nc(C(=O)Nc2ccc(F)c(Cl)c2)c2c1-c1ccccc1S(=O)(=O)C2
inactive: [1]; 25 µM 99.8% | [1]; 100 µM 117% | [2]; 25 µM 86.8% | [2]; 100 µM 104%

CC(C)NCc1cccc(-c2ccc(NC(=O)c3cccc(C#N)c3)cc2)c1
inactive: [1]; 25 µM 86.2% | [1]; 100 µM 27.9% | [2]; 25 µM 87.5%
active: [2]; 100 µM 5.95%

Cc1nc(NC2(c3ccc(C#N)cc3)CC2)nc(NCC2COC2)c1C
inactive: [1]; 25 µM 97.1% | [1]; 100 µM 96.2% | [2]; 25 µM 87.8% | [2]; 100 µM 22.3%

Cc1ccc(-c2c3c(nc4sc(C(=O)Nc5ccc(F)cc5)c(N)c24)CCC3)cc1
inactive: [1]; 25 µM 81.3% | [1]; 100 µM 89.6% | [2]; 25 µM 110% | [2]; 100 µM 122%

COc1cccc2c1CCCC2CCCN1CCN(C2CCCCC2)CC1 (centres undefined)
inactive: [1]; 25 µM 101% | [1]; 100 µM 103% | [2]; 25 µM 75.4% | [2]; 100 µM 68.7%

CCOc1cc([C@@H](CS(C)(=O)=O)N2C(=O)c3cccc(NC(C)=O)c3C2=O)ccc1OC
inactive: [1]; 25 µM 99.4% | [1]; 100 µM 99.6% | [2]; 25 µM 98.3% | [2]; 100 µM 90.4%

CN(C)CCOc1ccc(/C(=C(/CCCl)c2ccccc2)c2ccccc2)cc1
active: [1]; 25 µM 0% | [1]; 100 µM 0% | [2]; 25 µM 7.23% | [2]; 100 µM 6.66%

C[C@H](NC(=O)c1cc2ccc(F)cc2[nH]1)c1ccccc1
inactive: [1]; 25 µM 91.5% | [1]; 100 µM 101% | [2]; 25 µM 83.1% | [2]; 100 µM 82.5%

CCOC(=O)NCCOc1cnn(Cc2ccccc2)c(=O)c1
inactive: [1]; 25 µM 91.1% | [1]; 100 µM 101% | [2]; 25 µM 100% | [2]; 100 µM 97.3%

CC(C)Oc1cccc(-c2ccc3nc(Nc4ncccc4N(C)C)cn3c2)n1
inactive: [1]; 25 µM 88.2% | [1]; 100 µM 93.4% | [2]; 25 µM 124% | [2]; 100 µM 84.6%

CC1(C)CCC(CO)(NC(=O)c2cc3c(F)cc(F)cc3[nH]2)CC1
active: [2]; 100 µM 6.07%
inactive: [1]; 25 µM 93.1% | [1]; 100 µM 93.5% | [2]; 25 µM 28.6%

O=C(NCCN1CCCCC1)c1cncc(-c2ccc(Cl)c(Cl)c2)c1
inactive: [1]; 25 µM 95.7% | [1]; 100 µM 30.1% | [2]; 25 µM 52.1%
active: [2]; 100 µM 5.8%

Cc1c(O)cccc1C(=O)N[C@@H](CSc1ccccc1)[C@H](O)CN1C[C@H]2CCCC[C@H]2C[C@H]1C(=O)NC(C)(C)C
inactive: [1]; 25 µM 107% | [1]; 100 µM 105% | [2]; 25 µM 83.9% | [2]; 100 µM 88.2%

Cc1cccc(-c2noc(-c3ccccc3)n2)c1
inactive: [1]; 25 µM 86.3% | [1]; 100 µM 99.4% | [2]; 25 µM 90.6% | [2]; 100 µM 68.5%

OC(Cn1cncn1)(Cn1cncn1)c1ccc(F)cc1F
active: [2]; 100 µM 4.95%
inactive: [1]; 25 µM 106% | [1]; 100 µM 105% | [2]; 25 µM 76%

CN(C)c1cc(NC(=O)CNC(C)(C)C)c(O)c2c1C[C@H]1C[C@H]3[C@H](N(C)C)C(O)=C(C(N)=O)C(=O)[C@@]3(O)C(O)=C1C2=O
inactive: [1]; 25 µM 104% | [1]; 100 µM 107% | [2]; 25 µM 69.1% | [2]; 100 µM 104%

CC(C)n1ncc2c(C(=O)N3CCCc4ccccc43)cc(-c3ccccc3)nc21
inactive: [1]; 25 µM 82.5% | [1]; 100 µM 89.8% | [2]; 25 µM 71.5% | [2]; 100 µM 59.8%

CN(C)CCN1CCCN(c2ccnc3ccsc23)CC1
inactive: [1]; 25 µM 90.2% | [1]; 100 µM 99.7% | [2]; 25 µM 76% | [2]; 100 µM 79.5%

CN1CCN(c2ccc(C(=O)NCc3cnc(C#N)nc3NCC(C)(C)C)cc2)CC1
active: [1]; 100 µM 18.9% | [2]; 100 µM 3.97%
inactive: [1]; 25 µM 102% | [2]; 25 µM 72.9%

CCCCc1nc(Cl)c(CO)n1Cc1ccc(-c2ccccc2-c2nn[nH]n2)cc1
inactive: [1]; 25 µM 105% | [1]; 100 µM 105% | [2]; 25 µM 103% | [2]; 100 µM 88.8%

O=C1CN(C(=O)CCC2CCCC2)C(c2ccc(F)cc2)c2cc(Cl)ccc2N1 (centres undefined)
inactive: [1]; 25 µM 71.2% | [1]; 100 µM 74.3% | [2]; 25 µM 69.6% | [2]; 100 µM 94.9%

CC(CN1c2ccccc2Sc2ccccc21)N(C)C (centres undefined)
active: [1]; 100 µM 12.8% | [2]; 100 µM 3.58%
inactive: [1]; 25 µM 102% | [2]; 25 µM 77.8%

CNC(=O)c1cc(-c2n[nH]c3ccc(-c4nc(C5CCCN5)n[nH]4)cc23)ccc1F (centres undefined)
inactive: [1]; 25 µM 105% | [1]; 100 µM 106% | [2]; 25 µM 98.4% | [2]; 100 µM 71.5%

CC(=O)c1nn(-c2c(Cl)cc(C(F)(F)F)cc2Cl)c(N)c1S(C)=O (centres undefined)
inactive: [1]; 25 µM 94.6% | [1]; 100 µM 83.2% | [2]; 25 µM 119% | [2]; 100 µM 107%

O=C(c1ccc(Nc2nccc(-c3cc(Cl)cc(C(F)(F)F)c3)n2)cc1)N1CC2(COC2)C1
inactive: [1]; 25 µM 96% | [1]; 100 µM 96.8% | [2]; 25 µM 62.9% | [2]; 100 µM 50.6%

CCN(CCO)CCCC(C)Nc1ccnc2cc(Cl)ccc12 (centres undefined)
inactive: [1]; 25 µM 109% | [1]; 100 µM 105% | [2]; 25 µM 85.1% | [2]; 100 µM 78.2%

O=C1NCCN1CCN1CCC(c2cn(-c3ccc(F)cc3)c3ccc(Cl)cc23)CC1
active: [1]; 25 µM 7.42% | [1]; 100 µM 19.4% | [2]; 25 µM 5.95% | [2]; 100 µM 4.92%

CC(C)C[C@H](NC(=O)[C@@H](NC(=O)c1cccc(-c2ccccc2)n1)[C@@H](C)O)B(O)O
inactive: [1]; 25 µM 102% | [1]; 100 µM 99% | [2]; 25 µM 99.4% | [2]; 100 µM 88.5%

CCCCC(=O)N(Cc1ccc(-c2ccccc2-c2nn[nH]n2)cc1)[C@H](C(=O)O)C(C)C
inactive: [1]; 25 µM 103% | [1]; 100 µM 107% | [2]; 25 µM 82.1% | [2]; 100 µM 83.4%

CC(C)Nc1ncc2nc(Nc3cc(C(F)(F)F)cc(C(F)(F)F)c3)n(C3CCNCC3)c2n1
inactive: [1]; 25 µM 104% | [1]; 100 µM 107% | [2]; 25 µM 104% | [2]; 100 µM 64.5%

Cc1c(-c2ccc(-c3ccccc3F)cc2)nc2ccc(F)cc2c1C(=O)O
inactive: [1]; 25 µM 103% | [1]; 100 µM 98.6% | [2]; 25 µM 115% | [2]; 100 µM 83.3%

CC(C)(C)Nc1ncc2nc(Nc3cc(Cl)cc(C(F)(F)F)c3)n([C@H]3C[C@H](N)C3)c2n1
active: [1]; 100 µM 11.3% | [2]; 25 µM 7.82% | [2]; 100 µM 5.73%
inactive: [1]; 25 µM 50.9%

Clc1ccc2c(N3CCN(CCCN4CCN(c5ccnc6cc(Cl)ccc56)CC4)CC3)ccnc2c1
inactive: [1]; 25 µM 104% | [1]; 100 µM 101% | [2]; 25 µM 95.9% | [2]; 100 µM 86.7%

CN(C)C(=O)COC(=O)Cc1ccc(OC(=O)c2ccc(NC(=N)N)cc2)cc1
inactive: [1]; 25 µM 112% | [1]; 100 µM 108% | [2]; 25 µM 77.6% | [2]; 100 µM 93.2%

C[C@H](NC(=O)c1cc2cccc(F)c2[nH]1)c1ccccc1
inactive: [1]; 25 µM 100% | [1]; 100 µM 90.3% | [2]; 25 µM 26.9%
active: [2]; 100 µM 6.74%

CC[C@H](C)[C@@H]1NC(=O)c2csc(n2)[C@H]([C@@H](C)CC)NC(=O)c2csc(n2)CNC(=O)c2nc1oc2C
inactive: [1]; 25 µM 83.8% | [1]; 100 µM 100% | [2]; 25 µM 64.4% | [2]; 100 µM 44.8%

O=C(Nc1cccc(-c2n[nH]c3ccc(-c4n[nH]c(C5CCCN5)n4)cc23)c1)C1CC1 (centres undefined)
inactive: [1]; 25 µM 102% | [1]; 100 µM 95% | [2]; 25 µM 62.4% | [2]; 100 µM 36.4%

CN(C)c1ncc2nc(Nc3cc(Cl)cc(C(F)(F)F)c3)n(C3CCNCC3)c2n1
inactive: [1]; 25 µM 102% | [1]; 100 µM 99.5% | [2]; 25 µM 86.2%
active: [2]; 100 µM 5.43%

CN1CCC[C@@H]1CCO[C@](C)(c1ccccc1)c1ccc(Cl)cc1
active: [1]; 25 µM 17.9% | [1]; 100 µM 13.7% | [2]; 25 µM 11.1% | [2]; 100 µM 4.37%

C[C@@H]1[C@@H](NC(=O)c2cn3cc(Cl)ccc3n2)C[C@H]2C[C@@H]1C2(C)C
inactive: [1]; 25 µM 95.5% | [1]; 100 µM 102% | [2]; 25 µM 69.5%
active: [2]; 100 µM 7.3%
